According to PubChem BioAssay AID624297 (National Center for Advancing Translational Sciences (NCATS), 2012):
Out of some 340,000 compounds screened, about 6,200 (1.8%) were called active. Not shown: some 10% with an inconclusive outcome. The full list was thinned out, with actives kept by preference. A number with no mark means an inactive call. Calls follow the shape of the dose curve; as a rule, active = well fitted activation curve with a large enough effect; inconclusive = small, poorly fitted or top-dose-only effect; inactive = no such curve, though single readings can be large or run the other way.

Experiment: A quantitative high throughput screen for small molecules that induce DNA re-replication in SW480 colon adenocarcinoma cells. Also: nearly all actives have a fitted effect of over 55% in size. As to re-replication activation: % of control where 0% means no effect.
Settings: Hoechst DNA content imaging, 48 h; series mostly up to 46.1 µM; re-replication activation: at the top concentration
Method in brief: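 DNA re-replication was detected as more nuclei of elevated Hoechst intensity after 48 hr exposure to compound (23 nL pinned per well of 250 cells).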
Potency is read from the fitted curve at half-maximal effect.

| SMILES | re-replication activation | Potency |
| --- | --- | --- |
| CN1C(=O)c2ccc(NC(=O)C3CCCCC3)cc2C1=O |  | 16.4 µM (active) |
| Cc1ccc(S(=O)(=O)N2CCOCC2)cc1NC(=O)COC(=O)c1cnccn1 | 1.9% |  |
| COc1cc(/C=N/NC(=O)CNC(=O)c2ccncc2)ccc1OC(C)=O | 3.75% |  |
| c1ccc(-n2nnnc2NC2CCCCCC2)cc1 |  | 3.66 µM (active) |
| Cc1cc(Oc2ccc(Cl)cc2)nc(SCC(=O)c2ccccc2)n1 | 12.8% |  |
| CC(C)N(C(=O)[C@H]1C[C@H](CC(=O)NC(C)(C)C)C(=O)N2CCc3c([nH]c4ccc(Cl)cc34)[C@]12C)C(C)C | -11.9% |  |
| COc1ccc(C(=O)Nc2cc(S(=O)(=O)N3CCCC3)ccc2Cl)cc1 | -0.541% |  |
| CN(C)C(CNC(=O)c1cc2ccccc2o1)c1ccccc1 (centres undefined) | -0.173% |  |
| Cc1c(Cl)cnc(NC(=O)COC(=O)C2CCCC2)c1Cl | -5.78% |  |
| O=C(COC(=O)c1cccnc1Cl)Nc1ccc(S(=O)(=O)N2CCOCC2)cc1 | -6.59% |  |
| O=C(c1ccc2c(c1)C(=O)N(Cc1ccncc1)C2=O)N1CCN(S(=O)(=O)c2ccc(OC(F)(F)F)cc2)CC1 | -0.488% |  |
| Cc1ccc(S(=O)(=O)CCC(=O)OCC(=O)N(C)Cc2ccccc2)cc1 | -66.5% |  |
| COc1cc(NC(=O)COC(=O)c2cc(S(=O)(=O)N3CCOCC3)ccc2F)cc(OC)c1 | 2.2% |  |
| O=C(NN=Cc1ccccc1O)NN=Cc1ccccc1O |  | 16.4 µM (active) |
| COc1cccc(NC(=O)c2ccc(Cn3cc([N+](=O)[O-])cn3)o2)c1 | 0.872% |  |
| COc1cccc(C2CC(c3cccs3)=NN2C(=O)CSC2=NCCS2)c1OC (centres undefined) | 20% |  |
| O=C(/C=C/c1ccc(N2CCOCC2)cc1)c1ccccc1 | -2.13% |  |
| CC[C@]1(C(=O)OC)[C@H]2C(=O)N(Cc3ccccc3)C(=O)[C@H]2[C@H]2CN=C(SCc3ccccc3)N21 | -6.22% |  |
| C=CCC[C@H](Cc1ccc(F)cc1)C(=O)OC[C@@H](NC(=O)[C@@H](CC=C)CC(=O)N[C@H](CO)Cc1ccccc1)C(C)(C)C | 0.781% |  |
| COc1cc(/C=C2\CCCc3c2nc2ccccc2c3C(=O)O)cc(Cl)c1O | -2.95% |  |
| COc1ccc(CNCCCn2cnc3c(OCc4ccccc4)ncnc32)cc1 | -0.249% |  |
| O=C(Nc1cccc(Cl)c1N1CCOCC1)c1cccnc1 | -21.8% |  |
| CC1CCCN(C(=O)Cn2c(=O)oc3cc(S(=O)(=O)N4CCCCC4C)ccc32)C1 (centres undefined) | -0.527% |  |

| SMILES | re-replication activation | Potency |
| --- | --- | --- |
| Cc1cccc(CC2(O)C(=O)Nc3ccccc32)n1 (centres undefined) | -0.661% |  |
| CCOC(=O)c1sc(NC(=O)CSc2ncccn2)c(C#N)c1C |  | 7.31 µM (active) |
| CSc1ncnc2c1ncn2CC(=O)C1CCC2C3CCC4=CC(=O)CCC4(C)C3CCC12C (centres undefined) | 5.31% |  |
| COC(=O)c1cc(C)sc1NC(=O)CC1Nc2ccccc2NC1=O (centres undefined) | 4.03% |  |
| O=C(c1ccccc1)N1N=C(c2ccccc2O)CC1c1ccc(Br)cc1 (centres undefined) | -5.14% |  |
| CC[C@]1(C(=O)OC)[C@H]2C(=O)N(Cc3ccccc3)C(=O)[C@H]2[C@H]2CN=C(SCc3ccc(Cl)cc3)N21 | -1.04% |  |
| OCC1(CO)CC2(C1)CC(CO)(CO)C2 | -2.65% |  |
| Nc1cccc2c1C(=O)N(Cc1nnc(-c3ccccc3Br)o1)C2=O |  | 16.4 µM (active) |
| CN(C(=O)c1cccc(NC(=O)Cc2ccc(NC(=O)C3CCN(C(=O)C4CCCCC4)CC3)cc2)c1)C1CCC1 | 10.8% [at 9.22 µM] |  |
| CN(C)c1ccc(CSc2ccccc2)cc1 | -9.06% |  |
| CCN(CC)C(=O)[C@H]1C[C@H](CC(=O)NCC23CC4CC(CC(C4)C2)C3)C(=O)N2CCc3c([nH]c4cc(CCC(=O)N(C)C)ccc34)[C@]12C | 25.4% [at 9.22 µM] |  |
| CCOC(=O)c1ccccc1NC(=O)CSc1nc2c(sc(=S)n2CC)c(=O)[nH]1 | -5.64% |  |
| O=C1/C(=C\c2ccc([N+](=O)[O-])cc2)CS(=O)(=O)C/C1=C/c1ccc([N+](=O)[O-])cc1 |  | 4.11 µM (active) |
| Cc1ccc(S(=O)(=O)c2nnn3c2nc(N2CCN(c4ccccn4)CC2)c2ccccc23)cc1 | 2.5% |  |
| COc1ccc2sc(-c3ccc(S(C)(=O)=O)cc3)c(C#Cc3cncn3C)c2c1 |  | 5.8 µM (active) |
| CC(C)Sc1nc(N)nc2c1ncn2C1OC(CO)C(O)C1O (centres undefined) | -2.18% |  |
| COc1ccc(CNC(=O)C2CC(c3ccc(C(F)(F)F)cc3)=NO2)cc1 (centres undefined) | -4.92% |  |
| COc1ccccc1NC(=O)N(O)C1(C#N)CCCCC1 | -4.71% |  |
| CC(C)(C)c1ccc(C(=O)NCCn2c(N)c(C#N)c3nc4ccccc4nc32)cc1 |  | 20.6 µM (active) |
| COc1ccc(-c2cn(-c3ccc(OC)cc3)c(=S)[nH]2)cc1 | -2.03% |  |
| Cn1cnnc1SCc1nnc(-c2ccccc2Br)o1 | -24.9% |  |
| Cc1cc(C)n(-c2ccc(C(=O)O)cc2[N+](=O)[O-])n1 | -17% |  |
| CN1CCC(N(C)C(=O)c2ccc(Cl)c(S(=O)(=O)Nc3ccc(Cl)cc3)c2)CC1 | -14.4% |  |

| SMILES | re-replication activation | Potency |
| --- | --- | --- |
| CC(C)(C)OC(=O)C[C@@H]1C/C=C\C[C@@H](CC(=O)N[C@@H](CO)Cc2ccccc2)C(=O)N2CCC[C@H]2COC1=O | -11.3% |  |
| O=C(NC1CCCC1)C(=O)c1c[nH]c2ccccc12 | -12.4% |  |
| Cc1cccc(CSc2nnc(NC(=O)CSc3nnc(C)s3)s2)c1 | 4.63% |  |
| Cn1c(=O)[nH]c2c(c(C(=O)O)nn2C)c1=O | -4.09% |  |
| CCOc1ccc2ccccc2c1/C=N/NC(=O)c1c(C)cc(C)[nH]c1=O |  | 23.1 µM (active) |
| O=C1CC(c2ccccc2)C(c2ccccc2)=NN1 (centres undefined) | 0.345% |  |
| CC(=O)Nc1ccc(S(=O)(=O)Nc2ccc(N3CCCCC3)cc2)cc1 | 4.81% |  |
| Cc1cccn2c(=O)c3cc(C(=O)NCCN4CCOCC4)c(=N)n(Cc4cccnc4)c3nc12 |  | 4.11 µM (active) |
| COCC(=O)N(C)[C@H]1C[C@H]2c3cc(Oc4ccccc4C)ccc3CCN2C(=O)[C@H]1[C@H](C)O | -7.86% |  |
| C[C@@H]1CN([C@@H](C)CO)C(=O)c2cc(NC(=O)C3CC3)ccc2O[C@H]1CN(C)C | -5.73% |  |
| CCCCCCCCCCOC(=O)Cn1c(COc2ccc(C)cc2)[n+](C)c2ccccc21 |  | 20.6 µM (active) |
| O=C(Cn1cnc2ccccc2c1=O)NNC(=O)c1ccccc1F | -0.586% |  |
| COc1ccc(Nc2oc(-c3ccccc3Cl)nc2C#N)cc1 |  | 10.3 µM (active) |
| NC(=O)c1ncn([C@@H]2O[C@H](CNCc3cnc(N4CCOCC4)s3)[C@@H](O)[C@H]2O)n1 | 2.79% |  |
| CCC(=O)Nc1sc(C(=O)N2CCCCC2)c(C)c1C#N | 4.2% |  |
| Cc1cc(=O)oc2cc(OCC3CC(c4ccccc4Cl)=NO3)ccc12 (centres undefined) |  | 3.66 µM (active) |
| CCN(CC)c1ccc(NC(=O)c2ccc(Cl)nc2)cc1 |  | 16.4 µM (active) |
| Cc1cc(C)nc(SCC(=O)N(C)C)n1 | -6.02% |  |
| Nn1c(SCC(=O)NC2CCCc3ccccc32)nnc1C1CC1 (centres undefined) | -5.75% |  |
| NC1=NOC(=O)C1C1CCCCC1 (centres undefined) | 0.706% |  |
| COc1cc2c(cc1OC)C1C(=O)c3cc(OS(C)(=O)=O)c(OC)cc3C1N(C)C2=O (centres undefined) |  | 7.31 µM (active) |
| COc1cc(C(=O)OCc2cc(=O)n3ccsc3n2)ccc1OC(C)C | -0.423% |  |
| CC(=O)Nc1ccc(Nc2cc(C)nc(Nc3ccc(NC(C)=O)cc3)n2)cc1 | 9.33% |  |
